# Reference: PubChem BioAssay (NCATS)
# Records with an inconclusive call do not appear. Active and inactive are the calls of the source.
# Assay: qHTS for identification of novel therapeutic agents for treatment of microphthalmiaassociated transcription factor (MiT) renal cell carcinoma (RCC) (AID 1963991)
# Details: CellTiter-Glo, 48 h; for Potency: active = Z-AUC below -0.8 in all three lines; for z-score: stronger effect = lower value
# Excerpt: PI: Marston Linehan Ph.D.
# Urologic Oncology Branch, Center for Cancer Research (CCR)
# National Cancer Institute (NCI), National Institute of Health (NIH), Bethesda, Maryland
# MiT-Renal Cell Carcinoma (RCC) is characterized by genomic translocations involving microphthalmia-associated transcription factor (MiT) family members TFE3, TFEB, or MITF. MiT-RCC represents a specific subtype of sporadic RCC that is predominantly seen in young patients and can present with heterogeneous histological features making diagnosis challenging. Moreover, the disease biology of this aggressive cancer is poorly understood and there is no accepted standard of care therapy for patients with advanced disease. Tumor-derived cell lines have been established from human TFE3-RCC providing useful models for preclinical studies. TFE3-RCC tumor derived cell lines and their tissues of origin were characterized by IHC and gene expression analyses. An unbiased high-throughput drug screen was performed to identify novel therapeutic agents for treatment of MiT-RCC. Potential therapeutic candidates were validated in in vitro and in vivo preclinical studies. Mechanistic assays were conducted to confirm the on-target effects of drugs. The results of a high-throughput small molecule drug screen utilizing three TFE3-RCC tumor-derived cell lines identified five classes of agents with potential pharmacological efficacy, including inhibitors of phosphoinositide-3-kinase (PI3K) and mechanistic target of rapamycin (mTOR), and several additional agents, including the transcription inhibitor Mithramycin A. Upregulation of the cell surface marker GPNMB, a specific MiT transcriptional target, was confirmed in TFE3-RCC and evaluated as a therapeutic target using the GPNMB-targeted antibody-drug conjugate CDX-011. […] The results of the high-throughput drug screen and validation studies in TFE3-RCC tumor-derived cell lines have provided in vitro and in vivo preclinical data supporting the efficacy of the PI3K/mTOR inhibitor.
# SEQUENCE No. (e.g., 1, 2, 3, etc.); […] (e.g., Cells, Incubation, Reagent, etc.); VALUE; DESCRIPTION.
# 1; Cells; 3 uL; white, solid-bottom Grenier assay plate.
# 2; Compounds; 23 nL; Kalypsis pin-tool (Wako USA).
# 3; Incubation; 48 hr; 37 C, 5% CO2, 95% humidity.
# 4; Reagent; 3 uL; CellTiter-Glo reagent (Promega).
# 5; Incubation; 15 min; room temperature.
# 6; Detection; Luminescence; ViewLux plate reader (PerkinElmer).
# NOTES (numbers refer to Sequence numbers above)
# 1. Quantitative high-throughput screening (qHTS) of 1912 pharmacologically defined small molecule compounds was conducted on three TFE3-fusion cell lines bearing three different fusion partners (UOK109, UOK124, UOK145). Briefly, 500 cells in complete growth media were plated into white, solid-bottom, 1536-well tissue culture treated plates (Grenier Cat. 789173-F) using a Multidrop Combi cassette dispenser.
# 2. Twenty-three nanoliter of 1912 pharmacologically defined small molecule compounds of the NCATS Mechanism Interrogation PlatE (MIPE) version 4.0 were added to each assay plate using a Pintool Dispenser (Wako) equipped with 1536 pin head.
# 3. Plates were covered with stainless steel gasketed lids and incubated for 48 hours at standard cell culture conditions.
# 4. Viability was assessed by adding 3uL of CellTiter-Glo detection reagent (Promega).
# 5. Plates were covered with gasket lids and incubated for 15 minutes at room temperature.
# 6. Luminescence was measured on a ViewLux plate reader (PerkinElmer). Post-screen data processing used DMSO controls as 100% viability and empty wells as 0% viability and dose response curve fitting was done for all 11 concentrations for each compound.
# [1] = TFE3-RCC UOK109 viability, measured here: UOK109 Z-AUC
# [2] = TFE3-RCC viability, measured here: UOK124 Z-AUC
# [3] = TFE3-RCC viability, measured here: UOK145 Z-AUC
# Potency is the fitted concentration of half-maximal effect.
Structure (SMILES),Potency (TFE3-RCC UOK109 viability),z-score [1],z-score [2],z-score [3]
CCOc1ccc(Nc2nc(-c3c(C)nc4ccccn34)cs2)cc1,0.00235 µM (active),-1.91,-2.79,-1.17
c1ccc2c(-c3cnn4cc(-c5ccc(N6CCNCC6)cc5)cnc34)ccnc2c1,18.7 µM (active),-0.898,-1.42,-1.11
CC(C)(C)OC(=O)N[C@H]1CCCCCC=C[C@@H]2C[C@@]2(C(=O)NS(=O)(=O)C2CC2)NC(=O)[C@@H]2C[C@@H](OC(=O)N3Cc4cccc(F)c4C3)CN2C1=O,,0.6,0.826,2.04
CO[C@H]1C[C@@H]2CC[C@@H](C)[C@@](O)(O2)C(=O)C(=O)N2CCCC[C@@H]2C(=O)O[C@H]([C@@H](C)C[C@@H]2CC[C@H](O)[C@H](OC)C2)CC(=O)[C@H](C)C=C(C)[C@@H](O)[C@@H](OC)C(=O)[C@H](C)C[C@H](C)C=CC=CC=C1C,,-0.128,1.08,-0.61
O=C(CCc1ccc(O)cc1)c1c(O)cc(O)cc1O[C@@H]1O[C@H](CO)[C@H](O)[C@H](O)[C@H]1O,,-0.101,0.0784,-0.273
COc1ccc2cccc(CCNC(C)=O)c2c1,,0.892,0.661,0.732
CC(C)(C)c1cc(C(=O)O)c(NC(=O)Nc2ccc3[nH]ncc3c2)s1,,0.185,-0.00808,0.16
C=C1C(=O)OC(CCCCCCCC)C1C(=O)O (stereo unspecified),,0.725,0.792,0.524
CC(C)C(C)C=CC(C)C1CCC2C3=CC=C4CC(O)CCC4(C)C3CCC21C (stereo unspecified),,0.762,0.655,1.94
CCC(=O)O[C@]1(C(=O)CO)CC[C@H]2[C@@H]3CCC4=CC(=O)CC[C@]4(C)[C@@H]3CC[C@@]21C,,1.05,0.404,0.464
O=C1C[C@@H](c2ccc(O)cc2)Oc2cc(O)cc(O)c21,,0.38,0.851,0.18
CC1CCC(C(=O)N(c2cc(C#CC(C)(C)C)sc2C(=O)O)C2CCC(O)CC2)CC1 (stereo unspecified),,1.18,1.68,0.196
CC[C@H]1OC(=O)[C@H](C)[C@@H](O[C@H]2C[C@@](C)(OC)[C@@H](O)[C@H](C)O2)[C@H](C)[C@@H](O[C@@H]2O[C@H](C)C[C@H](N(C)C)[C@@H]2O)[C@](C)(O)C[C@@H](C)CN(C)[C@H](C)[C@@H](O)[C@]1(C)O,,-4,0.7,0.923
